# Assay results taken from the supplement of paper PMC10849652.
# Of roughly 8,800 targets only a part is listed; those with a hit were picked by preference. About 0.5% of all pairs of compound and target were hits. Values without a mark were called inactive.
# Key:
# Assay in all cases: log2 fold change, soluble protein after heating vs DMSO (PISA); higher = thermal stabilisation; K562 lysate, 10 uM; active = over 0.2 and 3.5 SD of the protein, either way, in both replicates (recomputed)
# [1] = compound: CS(=O)(=O)CCNCc1ccc(-c2ccc3ncnc(Nc4ccc(OCc5cccc(F)c5)c(Cl)c4)c3c2)o1 [lapatinib]
# How it was run: (§1)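 A 30 min treatment with 10 μM compound was applied to crude K562 extract at 1 mg/mL protein in PBS pH 7.4 with 1 mM MgCl2. Heating for 3 min spanned 48°C-58°C, after which aliquots were pooled, adjusted to 0.5% NP-40 at 4°C and spun at 21,000xg for 90 min. TMTpro 16plex LC-MS/MS of the supernatant, with channel sums equalised, gave values recorded as log-two fold change in thermal stability against solvent controls, from duplicates.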
# [2] = compound: CS(=O)(=O)N1CCN(Cc2cc3nc(-c4cccc5[nH]ncc45)nc(N4CCOCC4)c3s2)CC1 [pictilisib]
# How it was run: as §1
# [3] = compound: C[C@@H](Oc1cc(-c2cnn(C3CCNCC3)c2)cnc1N)c1c(Cl)ccc(F)c1Cl [crizotinib]
# How it was run: as §1
# [4] = compound: C[C@H](C1=CC=C(C=C1)C(=O)NC2=C3C=CNC3=NC=C2)N
# How it was run: as §1
# [5] = compound: C[C@H](Nc1ncnc2nc[nH]c12)c1cc2cccc(Cl)c2c(=O)n1-c1ccccc1 [duvelisib]
# How it was run: as §1
# [6] = compound: Cc1cc(Nc2cc(CN3CCOCC3)c3nc(C)c(Cc4ccc(Cl)cc4F)n3n2)n[nH]1 [gandotinib]
# How it was run: as §1
# [7] = compound: Cc1cc(Nc2cc(N3CCN(C)CC3)nc(Sc3ccc(NC(=O)C4CC4)cc3)n2)n[nH]1 [tozasertib]
# How it was run: as §1
# [8] = compound: Cc1ccc(-n2nc(C(C)(C)C)cc2NC(=O)Nc2ccc(OCCN3CCOCC3)c3ccccc23)cc1 [doramapimod]
# How it was run: as §1
# [9] = compound: Cc1ccc(NC(=O)c2ccc(CN3CC[C@H](N(C)C)C3)c(C(F)(F)F)c2)cc1Nc1nccc(-c2cncnc2)n1 [bafetinib]
# How it was run: as §1
# [10] = compound: Cc1cccc(CC(=O)N2CCc3c2ccc(-c2cn(C)c4ncnc(N)c24)c3F)n1
# How it was run: as §1
# [11] = compound: Cc1cn(-c2cc(NC(=O)c3ccc(C)c(Nc4nccc(-c5cccnc5)n4)c3)cc(C(F)(F)F)c2)cn1 [nilotinib]
# How it was run: as §1
# [12] = compound: Cc1nc(Nc2n[nH]c3c2CN(C(=O)N[C@H](CN(C)C)c2ccccc2)C3(C)C)c2sccc2n1
# How it was run: as §1
# [13] = compound: Cc1nc(Nc2ncc(C(=O)Nc3c(C)cccc3Cl)s2)cc(N2CCN(CCO)CC2)n1 [dasatinib]
# How it was run: as §1
# [14] = compound: Cc1ncc(-c2ccnc(Nc3ccc(S(C)(=O)=O)cc3)n2)n1C(C)C
# How it was run: as §1
# [15] = compound: Cn1cc(-c2ccc3c(c2)CCN3C(=O)Cc2cccc(C(F)(F)F)c2)c2c(N)ncnc21
# How it was run: as §1
# [16] = compound: Cn1cc(CNCC2CCN(c3ncc(C(=O)NO)cn3)CC2)c2ccccc21 [quisinostat]
# How it was run: as §1
# [17] = compound: Cn1cncc1[C@@](N)(c1ccc(Cl)cc1)c1ccc2c(c1)c(-c1cccc(Cl)c1)cc(=O)n2C [tipifarnib]
# How it was run: as §1
# [18] = compound: NC(=O)Nc1cc(-c2cccc(F)c2)sc1C(=O)N[C@H]1CCCNC1
# How it was run: as §1
# [19] = compound: NC(=O)c1cnc(N[C@@H]2CCCC[C@@H]2N)nc1Nc1cccc(-n2nccn2)c1
# How it was run: as §1
# [20] = compound: NC1(c2ccc(-c3nc4ccn5c(=O)[nH]nc5c4cc3-c3ccccc3)cc2)CCC1
# How it was run: as §1
# UniProt Q9UQE7, sequence (Q9UQE7 whole entry, looked up): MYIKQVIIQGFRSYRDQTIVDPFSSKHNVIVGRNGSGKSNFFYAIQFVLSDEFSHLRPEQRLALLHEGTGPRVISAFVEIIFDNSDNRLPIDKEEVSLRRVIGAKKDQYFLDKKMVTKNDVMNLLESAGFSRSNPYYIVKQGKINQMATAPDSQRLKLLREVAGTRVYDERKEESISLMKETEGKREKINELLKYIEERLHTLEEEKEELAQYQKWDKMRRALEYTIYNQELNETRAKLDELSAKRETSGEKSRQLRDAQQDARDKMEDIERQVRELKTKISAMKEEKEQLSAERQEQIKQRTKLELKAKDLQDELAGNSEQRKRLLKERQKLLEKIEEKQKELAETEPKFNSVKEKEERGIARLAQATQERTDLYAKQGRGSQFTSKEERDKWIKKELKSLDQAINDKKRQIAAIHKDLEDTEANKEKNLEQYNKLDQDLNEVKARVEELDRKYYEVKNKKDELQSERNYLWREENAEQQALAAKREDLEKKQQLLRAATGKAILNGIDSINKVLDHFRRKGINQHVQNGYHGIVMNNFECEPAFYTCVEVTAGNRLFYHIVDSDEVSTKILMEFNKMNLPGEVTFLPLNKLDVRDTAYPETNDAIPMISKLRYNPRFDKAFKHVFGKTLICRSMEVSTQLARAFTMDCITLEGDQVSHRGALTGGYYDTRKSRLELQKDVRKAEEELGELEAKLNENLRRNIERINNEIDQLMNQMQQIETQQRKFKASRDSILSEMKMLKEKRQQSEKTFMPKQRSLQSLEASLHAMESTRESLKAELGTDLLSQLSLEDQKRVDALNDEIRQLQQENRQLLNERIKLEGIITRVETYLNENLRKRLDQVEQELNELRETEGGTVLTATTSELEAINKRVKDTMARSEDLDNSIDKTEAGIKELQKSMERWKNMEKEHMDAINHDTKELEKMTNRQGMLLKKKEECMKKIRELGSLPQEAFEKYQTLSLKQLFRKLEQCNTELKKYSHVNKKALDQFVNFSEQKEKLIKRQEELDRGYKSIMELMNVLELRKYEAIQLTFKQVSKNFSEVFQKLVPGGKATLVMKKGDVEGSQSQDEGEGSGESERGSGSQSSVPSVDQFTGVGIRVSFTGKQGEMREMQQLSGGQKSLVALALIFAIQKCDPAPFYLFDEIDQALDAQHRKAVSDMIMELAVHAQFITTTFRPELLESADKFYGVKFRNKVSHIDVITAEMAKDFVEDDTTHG
# UniProt Q9UJZ1, sequence (Q9UJZ1 whole entry, looked up): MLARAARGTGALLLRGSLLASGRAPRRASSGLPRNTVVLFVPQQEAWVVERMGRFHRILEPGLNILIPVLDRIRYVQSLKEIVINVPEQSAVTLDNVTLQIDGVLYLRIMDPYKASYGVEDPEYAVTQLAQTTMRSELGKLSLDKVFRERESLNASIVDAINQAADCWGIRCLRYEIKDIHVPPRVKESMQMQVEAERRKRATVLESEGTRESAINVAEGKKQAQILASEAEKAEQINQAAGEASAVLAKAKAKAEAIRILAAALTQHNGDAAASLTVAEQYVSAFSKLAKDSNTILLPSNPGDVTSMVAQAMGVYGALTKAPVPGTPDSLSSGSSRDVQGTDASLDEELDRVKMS
# UniProt Q96JI7, sequence (Q96JI7 whole entry, looked up): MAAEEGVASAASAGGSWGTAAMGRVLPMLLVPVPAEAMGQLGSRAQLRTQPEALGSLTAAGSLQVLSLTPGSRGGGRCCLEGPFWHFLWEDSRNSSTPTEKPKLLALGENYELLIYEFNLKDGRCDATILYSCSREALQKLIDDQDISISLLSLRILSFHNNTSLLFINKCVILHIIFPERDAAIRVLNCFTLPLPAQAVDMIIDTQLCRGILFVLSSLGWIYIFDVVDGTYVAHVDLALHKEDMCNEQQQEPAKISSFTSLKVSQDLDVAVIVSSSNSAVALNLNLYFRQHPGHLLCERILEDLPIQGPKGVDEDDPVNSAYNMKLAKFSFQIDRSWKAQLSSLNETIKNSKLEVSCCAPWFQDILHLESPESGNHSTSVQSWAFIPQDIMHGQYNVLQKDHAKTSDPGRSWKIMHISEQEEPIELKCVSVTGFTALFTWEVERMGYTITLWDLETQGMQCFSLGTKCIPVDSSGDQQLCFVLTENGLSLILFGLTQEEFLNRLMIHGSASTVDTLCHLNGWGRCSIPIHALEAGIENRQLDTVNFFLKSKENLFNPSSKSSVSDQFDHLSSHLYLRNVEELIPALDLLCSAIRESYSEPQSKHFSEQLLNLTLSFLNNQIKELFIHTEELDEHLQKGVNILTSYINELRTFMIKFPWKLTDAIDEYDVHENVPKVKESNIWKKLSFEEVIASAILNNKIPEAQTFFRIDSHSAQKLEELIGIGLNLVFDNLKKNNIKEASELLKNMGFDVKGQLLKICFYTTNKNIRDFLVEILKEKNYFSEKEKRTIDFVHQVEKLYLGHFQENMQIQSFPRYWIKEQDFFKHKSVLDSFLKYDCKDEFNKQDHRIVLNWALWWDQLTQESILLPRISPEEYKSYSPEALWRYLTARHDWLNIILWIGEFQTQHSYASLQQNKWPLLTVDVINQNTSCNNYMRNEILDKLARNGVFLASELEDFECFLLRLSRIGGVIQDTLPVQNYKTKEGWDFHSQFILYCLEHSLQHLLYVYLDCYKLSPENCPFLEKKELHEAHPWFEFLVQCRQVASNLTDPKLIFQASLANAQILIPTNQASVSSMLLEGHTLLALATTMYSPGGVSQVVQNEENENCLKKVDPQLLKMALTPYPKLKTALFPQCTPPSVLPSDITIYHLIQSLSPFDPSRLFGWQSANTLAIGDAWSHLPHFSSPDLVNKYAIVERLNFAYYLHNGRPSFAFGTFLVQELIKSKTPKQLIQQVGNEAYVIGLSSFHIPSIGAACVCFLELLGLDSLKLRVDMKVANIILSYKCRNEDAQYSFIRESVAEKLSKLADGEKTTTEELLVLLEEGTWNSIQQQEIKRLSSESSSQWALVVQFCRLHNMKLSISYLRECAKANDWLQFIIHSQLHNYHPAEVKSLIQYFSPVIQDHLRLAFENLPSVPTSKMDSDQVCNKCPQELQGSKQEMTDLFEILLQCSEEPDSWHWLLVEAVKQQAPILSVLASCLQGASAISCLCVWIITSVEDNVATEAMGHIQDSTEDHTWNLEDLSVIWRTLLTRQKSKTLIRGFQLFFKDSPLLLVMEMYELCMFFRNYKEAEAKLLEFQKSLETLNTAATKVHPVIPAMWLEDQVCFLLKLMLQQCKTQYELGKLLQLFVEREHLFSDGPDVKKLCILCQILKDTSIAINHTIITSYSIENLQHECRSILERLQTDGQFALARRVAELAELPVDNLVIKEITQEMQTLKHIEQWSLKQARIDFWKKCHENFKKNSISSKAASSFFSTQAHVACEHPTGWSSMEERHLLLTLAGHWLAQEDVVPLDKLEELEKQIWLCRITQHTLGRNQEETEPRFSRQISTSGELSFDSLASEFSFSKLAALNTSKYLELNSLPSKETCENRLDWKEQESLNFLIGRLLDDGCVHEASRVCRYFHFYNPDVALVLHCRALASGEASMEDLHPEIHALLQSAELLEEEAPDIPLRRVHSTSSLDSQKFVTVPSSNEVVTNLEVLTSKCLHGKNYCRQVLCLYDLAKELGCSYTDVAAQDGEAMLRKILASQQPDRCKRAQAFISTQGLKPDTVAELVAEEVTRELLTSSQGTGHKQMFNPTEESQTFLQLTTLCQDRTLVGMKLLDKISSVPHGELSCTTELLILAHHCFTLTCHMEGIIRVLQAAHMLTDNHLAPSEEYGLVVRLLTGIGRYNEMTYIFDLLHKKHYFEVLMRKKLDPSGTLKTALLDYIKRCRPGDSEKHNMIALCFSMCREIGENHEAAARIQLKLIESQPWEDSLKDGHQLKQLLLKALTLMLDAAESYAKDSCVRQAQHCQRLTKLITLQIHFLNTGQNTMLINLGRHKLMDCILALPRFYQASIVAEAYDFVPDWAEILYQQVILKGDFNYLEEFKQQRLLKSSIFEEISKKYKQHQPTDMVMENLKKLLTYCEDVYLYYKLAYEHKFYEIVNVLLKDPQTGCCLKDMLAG
# UniProt Q6NXT6, sequence (Q6NXT6 whole entry, looked up): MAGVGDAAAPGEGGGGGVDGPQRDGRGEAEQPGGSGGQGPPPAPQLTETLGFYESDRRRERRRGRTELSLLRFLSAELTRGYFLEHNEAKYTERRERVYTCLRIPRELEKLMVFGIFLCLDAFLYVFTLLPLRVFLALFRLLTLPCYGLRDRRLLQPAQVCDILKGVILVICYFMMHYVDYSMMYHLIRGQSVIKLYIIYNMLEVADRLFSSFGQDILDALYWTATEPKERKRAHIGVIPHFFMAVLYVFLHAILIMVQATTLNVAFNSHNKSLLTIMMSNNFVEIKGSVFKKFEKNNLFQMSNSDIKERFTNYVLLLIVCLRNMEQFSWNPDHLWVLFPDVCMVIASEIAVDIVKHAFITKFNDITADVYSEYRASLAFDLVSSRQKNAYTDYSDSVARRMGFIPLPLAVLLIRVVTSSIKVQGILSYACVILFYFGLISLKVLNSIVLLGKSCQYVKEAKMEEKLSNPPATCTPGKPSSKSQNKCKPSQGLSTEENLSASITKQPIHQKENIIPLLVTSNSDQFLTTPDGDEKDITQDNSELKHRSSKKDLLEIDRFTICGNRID
# UniProt Q8NHG7, sequence (Q8NHG7 whole entry, looked up): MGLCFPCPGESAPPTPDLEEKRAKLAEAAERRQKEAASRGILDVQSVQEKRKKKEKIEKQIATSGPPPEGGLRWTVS
# UniProt O00506, sequence (O00506 whole entry, looked up): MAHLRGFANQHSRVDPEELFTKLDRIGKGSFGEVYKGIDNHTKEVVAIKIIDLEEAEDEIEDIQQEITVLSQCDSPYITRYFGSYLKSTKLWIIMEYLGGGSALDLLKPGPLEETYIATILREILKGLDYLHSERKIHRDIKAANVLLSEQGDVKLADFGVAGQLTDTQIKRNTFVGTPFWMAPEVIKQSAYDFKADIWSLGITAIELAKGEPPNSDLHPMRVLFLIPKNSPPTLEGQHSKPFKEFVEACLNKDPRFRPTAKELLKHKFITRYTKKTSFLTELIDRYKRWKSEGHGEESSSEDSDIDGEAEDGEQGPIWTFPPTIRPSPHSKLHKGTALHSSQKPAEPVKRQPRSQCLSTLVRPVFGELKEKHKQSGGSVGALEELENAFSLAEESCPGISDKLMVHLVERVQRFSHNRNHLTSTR
Target,log2 fold change [1],log2 fold change [2],log2 fold change [3],log2 fold change [4],log2 fold change [5],log2 fold change [6],log2 fold change [7],log2 fold change [8],log2 fold change [9],log2 fold change [10],log2 fold change [11],log2 fold change [12],log2 fold change [13],log2 fold change [14],log2 fold change [15],log2 fold change [16],log2 fold change [17],log2 fold change [18],log2 fold change [19],log2 fold change [20]
SVIP (UniProt Q8NHG7),0.005,-0.03,-0.037,0.027,-0.013,0.01,0.037,0.021,-0.008,0.032,-0.006,0,-0.066,0.089,-0.013,0.034,0.004,-0.095,-0.012,-0.004
STOML2 (UniProt Q9UJZ1),0.013,-0.021,0.028,0.089,0.035,0.015,0.012,-0.032,0.033,-0.023,-0.017,-0.01,0.004,0.017,-0.001,0.035,0.005,0.018,0.002,-0.003
SLC27A4 (UniProt Q6P1M0),-0.052,-0.005,-0.049,-0.04,0.037,0.095,-0.045,0.149,-0.057,0.052,-0.061,0.002,0.026,-0.036,0.048,-0.123,0.096,0.036,-0.023,0.036
SLC12A6 (UniProt Q9UHW9),0.037,-0.046,-0.025,0.008,0.015,-0.028,-0.002,0.027,-0.011,0.034,-0.004,0,0.024,-0.066,-0.003,-0.013,0.012,-0.001,-0.022,0.026
SLC29A2 (UniProt Q14542),-0.006,0.04,-0.068,-0.558 (active),0.083,0.159,0.035,-0.023,0.045,0.146,0.083,0.095,0.029,0.058,0.037,-0.242,0.048,0.088,-0.037,-0.021
SNCA (UniProt P37840),0.137,-0.014,0.127,-0.101,-0.005,0.456 (active),0.016,0.196,0.098,0.073,0.148,0.075,0.128,-0.032,0.019,-0.031,0.159,-0.112,-0.049,0
SPG11 (UniProt Q96JI7),-0.163,-0.021,-0.102,-0.049,0.048,0,0.047,0.024,0.138,-0.009,-0.024,0.026,-0.052,0.026,0.025,-0.048,-0.007,-0.017,0.05,-0.046
STK25 (UniProt O00506),-0.058,-0.041,0.008,-0.036,-0.055,0.18,0.033,-0.081,0.001,0.005,0.037,0.265,0.235,0.026,0.059,0.013,-0.027,0.165,0.032,-0.009
SLC25A17 (UniProt O43808),-0.033,0.015,-0.052,-0.303 (active),0.029,0.072,-0.069,0.007,-0.066,0.085,-0.049,0.006,0.01,0.032,0.023,-0.125,-0.068,0.028,0.038,-0.026
STK4 (UniProt Q13043),-0.029,-0.025,0.382,-0.104,0.004,0.504 (active),0.27,-0.027,-0.053,0.062,-0.077,0.343,0.214,0.177,0.282,-0.105,-0.047,0.585 (active),0.134,-0.016
SHKBP1 (UniProt Q8TBC3),-0.027,-0.045,-0.009,-0.045,0.055,0.034,-0.009,0.005,-0.04,0.055,0.055,0.098,0.117,-0.072,-0.011,-0.039,0.088,-0.016,0.007,-0.096
SLC38A1 (UniProt Q9H2H9),-0.008,-0.01,-0.064,-0.218,0.048,0.096,0.026,-0.009,0.003,0.095,-0.001,0.007,0.001,-0.002,-0.041,-0.123,-0.032,-0.015,0.001,-0.024
TAPT1 (UniProt Q6NXT6),-0.007,0.025,-0.044,-0.196,0.012,0.057,0.031,0.024,0.01,0.093,0.009,0.012,0.013,0.03,-0.118,-0.053,0.017,-0.032,0.011,-0.001
TARBP1 (UniProt Q13395),-0.009,0.007,-0.122,0.017,-0.034,-0.124,0.098,-0.022,-0.044,0.079,-0.045,0.036,-0.03,-0.003,0.046,-0.158,0.007,0.142,0.007,-0.021
SMC3 (UniProt Q9UQE7),0.007,0.006,0.011,0.037,-0.01,-0.013,0.001,-0.007,-0.021,-0.012,0,-0.01,0.024,0.013,0.024,0.023,0.002,0,-0.003,0.016
SMC2 (UniProt O95347),-0.019,0.013,-0.028,0.121,-0.009,-0.177,0.014,0.037,-0.02,-0.059,-0.017,-0.005,-0.036,0.007,0.025,-0.023,0.024,0.034,0.017,-0.003
